PubChem BioAssay (EPA / NIEHS)
Inconclusive results are not listed. Calls of active or inactive are those of the source. The calls were made as follows, unless noted: active = hit-call score of the fitted dose curve at least 0.9, where 1 is the maximum; inactive = score below 0.9.

Assays:
[1] = target: Paired box protein Pax-6 (Homo sapiens) (UniProt P26367); experiment: ATG_Pax6_CIS: Attagene CIS-FACTORIAL HepG2 Assay for human Paired Box 6 (PAX6) (AID 2282956); conditions: HepG2 CIS-FACTORIAL PAX6 reporter transcription, RNA readout; actives raise or lower the signal
In short: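 DMSO-referenced bidirectional fits of reporter mRNA fluorescence; HepG2 with transient cis-promoter MRTUs, 24 h post-dose, RT-PCR plus capillary electrophoresis detection.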

[2] = ATG_PXRE_CIS: Attagene CIS-FACTORIAL HepG2 Assay for human Pregnane X Receptor Element (PXRE) (AID 2282957); conditions: HepG2 Attagene CIS-FACTORIAL PXRE reporter, mRNA; actives raise or lower the signal
In short: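 Fluorescent capillary electrophoresis of amplified reporter cDNA gave the signal, collected 24 h after dosing HepG2 cells that held transfected cis-element reporter constructs.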

[3] = ATG_PPRE_CIS: Attagene CIS-FACTORIAL HepG2 Assay for human Peroxisome Proliferator-activated Response Element (PPRE) (AID 2282958); conditions: HepG2 PPRE cis-element reporter, Attagene transcription factor profiling; actives raise or lower the signal
In short: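 DMSO served as negative control and baseline for bidirectional curve fitting. Signal came from PPRE-regulated reporter mRNA in HepG2 cells, measured 24 h post-dosing by RT-PCR, 6-FAM primer extension and capillary electrophoresis.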

[4] = ATG_RORE_CIS: Attagene CIS-FACTORIAL HepG2 Assay for human RAR-related Orphan Receptor Element (RORE) (AID 2282959); conditions: HepG2 Attagene cis-factorial RORE reporter, mRNA; actives raise or lower the signal
In short: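 Transfect HepG2 with MRTUs; treat 24 h; extract RNA; RT with oligo(dT); PCR with reporter-specific primers; 6-FAM primer extension; HpaI digest 2 h at 37 C; capillary electrophoresis. Fit vs DMSO, bidirectional.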

[5] = target: Transcription factor Sp1 (Homo sapiens) (UniProt P08047); experiment: ATG_Sp1_CIS: Attagene CIS-FACTORIAL HepG2 Assay for human Specificity Protein 1 (Sp1) (AID 2282961); conditions: HepG2 Sp1 cis-reporter transcription, actives raise or lower the signal
In short: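 Chemicals are dosed onto HepG2 cells transfected with multiple cis-promoter reporter constructs, and after 24 h reporter RNA is reverse-transcribed, PCR-amplified and resolved by capillary electrophoresis for fluorescence quantitation; activity is scored up or down against DMSO.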

[6] = target: Signal transducer and activator of transcription 3 (Homo sapiens) (UniProt P40763); experiment: ATG_STAT3_CIS: Attagene CIS-FACTORIAL HepG2 Assay for human Signal Transducer and Activator of Transcription 3 (STAT3) (AID 2282963); conditions: HepG2, Attagene cis-factorial STAT3 reporter transcription; actives raise or lower the signal
In short: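 Uses human liver HepG2 transiently carrying cis-regulated reporter transcription units. Following 24 h dosing, reporter mRNA induction was detected by RT-PCR and capillary electrophoresis, analysed bidirectionally versus DMSO.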

[7] = ATG_TA_CIS: Attagene CIS-FACTORIAL HepG2 Assay for human TA Basal Promoter (AID 2282964); conditions: HepG2 Attagene CIS-factorial TA basal promoter reporter; actives raise or lower the signal
In short: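 Transfected HepG2, 24 h compound exposure; RNA → RT-PCR → FAM primer extension → HpaI cut → CE fluorescence. Gain/loss-of-signal fitted against DMSO negative control. Background-control readout.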

[8] = ATG_TCF_b_cat_CIS: Attagene CIS-FACTORIAL HepG2 Assay for human T-Cell-Factor with beta-catenin (TCF/b-cat) (AID 2282965); conditions: HepG2 TCF/beta-catenin cis-reporter transcription, actives raise or lower the signal
In short: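 Using capillary electrophoresis as the read-out, labelled reporter cDNA fragments from transiently transfected HepG2 were sized and quantified. Exposure lasted 24 hours; activity in either direction was referenced to DMSO.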

[9] = ATG_TAL_CIS: Attagene CIS-FACTORIAL HepG2 Assay for human TAL Basal Promoter (AID 2282966); conditions: HepG2 Attagene cis-factorial TAL promoter reporter; actives raise or lower the signal;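 also: background control endpoint measuring basal TAL promoter reporter mRNA not a specific factor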
In short: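 Transiently transfected HepG2 (cis-regulated reporter units), 24 h treatment, mRNA read by fluorescent CE after RT-PCR; bidirectional fit, DMSO baseline.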

[10] = ATG_TGFb_CIS: Attagene CIS-FACTORIAL HepG2 Assay for human Transforming Growth Factor (TGF) (AID 2282967); conditions: HepG2 Attagene CIS TGFb reporter, mRNA transcription; actives raise or lower the signal
In short: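 Readout: fluorescently labeled reporter cDNA fragments resolved by capillary electrophoresis after RT-PCR. Transfected HepG2 cells dosed for 24 h; endogenous TF activity at TGFB1-linked cis element; gain or loss fitted relative to DMSO.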

[11] = target: X-box-binding protein 1 (Homo sapiens) (UniProt P17861); experiment: ATG_Xbp1_CIS: Attagene CIS-FACTORIAL HepG2 Assay for human X-box Binding Protein 1 (XBP1) (AID 2282972); conditions: HepG2 XBP1 cis-element reporter, Attagene multiplex; actives raise or lower the signal
In short: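 Changes in reporter transcript abundance, read by RT-PCR and capillary electrophoresis, reflect endogenous transcription factor activity. Transfected HepG2 cells received compound for 24 hours; DMSO defined baseline for bidirectional analysis.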

[12] = target: Estrogen-related receptor gamma (Homo sapiens) (UniProt P62508); experiment: ATG_ERRg_TRANS: Attagene TRANS-FACTORIAL HepG2 Assay for human Estrogen-Related Receptor gamma (ERRg) (AID 2282977; active = hit-call score of the fitted dose curve at least 0.9, where 1 is the maximum;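 also: hits increase reporter signal over DMSO so potencies reflect activators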); conditions: HepG2 Attagene TRANS reporter, ERRg transactivation
In short: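 Readout: fluorescent reporter-mRNA fragments resolved by capillary electrophoresis after RT-PCR and HpaI cut. Cells: transiently transfected HepG2 carrying GAL4-UAS reporters driven by exogenous NR-Gal4 chimeras, dosed 24 h. Activity fitted upward relative to DMSO baseline.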

[13] = ATG_SREBP_CIS: Attagene CIS-FACTORIAL HepG2 Assay for human Sterol Regulatory Element Binding (SREBP) (AID 2282962); conditions: HepG2 Attagene cis-factorial SREBP reporter, mRNA; actives raise or lower the signal
In short: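 In this cis-format assay, HepG2 liver cells express reporters controlled by promoter elements responsive to native transcription factors. Exposure lasts 24 h; reporter mRNA fluorescence from capillary electrophoresis gives the signal, fitted bidirectionally against DMSO.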

[14] = ATG_VDRE_CIS: Attagene CIS-FACTORIAL HepG2 Assay for human Vitamin D Receptor Element (VDRE) (AID 2282968); conditions: HepG2 VDRE cis-reporter transcription, actives raise or lower the signal
In short: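 Transfected HepG2 reporter cells, chemical treatment 24 h. RNA isolated, cDNA amplified with reporter-specific primers, products analysed by capillary electrophoresis. Endpoint fitted in both directions versus DMSO.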

[15] = ATG_M_19_TRANS: Attagene TRANS-FACTORIAL HepG2 Assay for M19 Transcription Factor (Internal Marker) (AID 2282974; active = hit-call score of the fitted dose curve at least 0.9, where 1 is the maximum); conditions: HepG2 Attagene TRANS-FACTORIAL M19 internal marker reporter
In short: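 Multiplexed TRANS format: HepG2 liver cells bearing transient GAL4-UAS reporter units, chemical treatment 24 h, reporter transcripts quantified by RT-PCR plus capillary electrophoresis. DMSO defines baseline.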

[16] = ATG_GAL4_TRANS: Attagene TRANS-FACTORIAL HepG2 Assay for GAL4 (Internal Marker) (AID 2282976; active = hit-call score of the fitted dose curve at least 0.9, where 1 is the maximum); conditions: HepG2 Attagene TRANS GAL4 internal marker reporter
In short: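 HepG2 cells transiently transfected with multiplexed GAL4-UAS reporter constructs were dosed for 24 h. Reporter mRNA was measured by RT-PCR, 6-FAM primer extension, HpaI digestion and capillary electrophoresis, and gain of signal was fitted relative to DMSO.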

[17] = target: Steroid hormone receptor ERR1 (Homo sapiens) (UniProt P11474); experiment: ATG_ERRa_TRANS: Attagene TRANS-FACTORIAL HepG2 Assay for human Estrogen-Related Receptor alpha (ERRa) (AID 2282971; active = hit-call score of the fitted dose curve at least 0.9, where 1 is the maximum); conditions: HepG2 Attagene TRANS reporter, ERRa transactivation
In short: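 HepG2 cells transiently transfected with multiplexed GAL4-UAS reporter units reading chimeric ERRa-Gal4 activity; 24 h compound exposure. Reporter mRNA measured by RT-PCR, 6-FAM labelling, HpaI digest and capillary electrophoresis; gain of signal fitted versus DMSO baseline.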

[18] = ATG_Sox_CIS: Attagene CIS-FACTORIAL HepG2 Assay for human SRY-box transcription factor (SOX) (AID 2282960); conditions: HepG2 Attagene cis-factorial SOX reporter, mRNA; actives raise or lower the signal
In short: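 Fluorescence-labelled cDNA fragments from reporter transcripts, sized by CE, give the signal. Cells: HepG2, transiently transfected with cis-regulated reporter units. Exposure 24 h; DMSO negative control; bidirectional curve fitting.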

[19] = target: Estrogen receptor (Homo sapiens) (UniProt P03372); experiment: ATG_ERa_TRANS: Attagene TRANS-FACTORIAL HepG2 Assay for human Estrogen Receptor alpha (ERa) (AID 2282970; active = hit-call score of the fitted dose curve at least 0.9, where 1 is the maximum); conditions: HepG2 Attagene TRANS ERa GAL4 reporter, mRNA
In short: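 One of 30 multiplexed endpoints from a HepG2 TRANS system, this one reports ERa-Gal4-driven reporter mRNA. Transcripts were quantified 24 hours post-dosing by fluorescent RT-PCR and capillary electrophoresis, with activity scored as induction over DMSO.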

[20] = target: Nuclear receptor subfamily 1 group I member 3 (Homo sapiens) (UniProt Q14994); experiment: ATG_CAR_TRANS: Attagene TRANS-FACTORIAL HepG2 Assay for human Constitutive Androstane Receptor (CAR) (AID 2282969; active = hit-call score of the fitted dose curve at least 0.9, where 1 is the maximum;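 also: activators raise reporter mRNA above DMSO so AC50 marks induction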); conditions: HepG2 Attagene TRANS-FACTORIAL CAR reporter
In short: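 Steps: transient transfection of HepG2 with multiple GAL4-UAS reporter units; 24 h compound incubation; RNA isolation, RT-PCR, 6-FAM primer extension, HpaI digest; capillary electrophoresis. Gain-of-signal relative to DMSO negative control.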

Measured: AC50

Sequence of Estrogen-related receptor gamma (Homo sapiens) (P62508 whole entry, looked up, the tested form may be a part): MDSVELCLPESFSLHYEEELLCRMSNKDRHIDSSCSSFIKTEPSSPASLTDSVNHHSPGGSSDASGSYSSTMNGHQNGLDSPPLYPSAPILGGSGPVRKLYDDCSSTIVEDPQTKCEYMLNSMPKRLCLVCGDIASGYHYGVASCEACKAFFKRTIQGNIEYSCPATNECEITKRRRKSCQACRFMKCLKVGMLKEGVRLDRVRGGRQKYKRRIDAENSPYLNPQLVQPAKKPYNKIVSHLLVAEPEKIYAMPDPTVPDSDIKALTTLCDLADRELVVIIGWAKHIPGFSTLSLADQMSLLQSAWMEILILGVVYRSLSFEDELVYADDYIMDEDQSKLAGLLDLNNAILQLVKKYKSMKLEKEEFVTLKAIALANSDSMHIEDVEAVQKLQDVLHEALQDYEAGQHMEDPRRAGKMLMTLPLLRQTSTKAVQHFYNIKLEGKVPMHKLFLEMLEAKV
Sequence of Estrogen receptor (Homo sapiens) (P03372 whole entry, looked up, the tested form may be a part): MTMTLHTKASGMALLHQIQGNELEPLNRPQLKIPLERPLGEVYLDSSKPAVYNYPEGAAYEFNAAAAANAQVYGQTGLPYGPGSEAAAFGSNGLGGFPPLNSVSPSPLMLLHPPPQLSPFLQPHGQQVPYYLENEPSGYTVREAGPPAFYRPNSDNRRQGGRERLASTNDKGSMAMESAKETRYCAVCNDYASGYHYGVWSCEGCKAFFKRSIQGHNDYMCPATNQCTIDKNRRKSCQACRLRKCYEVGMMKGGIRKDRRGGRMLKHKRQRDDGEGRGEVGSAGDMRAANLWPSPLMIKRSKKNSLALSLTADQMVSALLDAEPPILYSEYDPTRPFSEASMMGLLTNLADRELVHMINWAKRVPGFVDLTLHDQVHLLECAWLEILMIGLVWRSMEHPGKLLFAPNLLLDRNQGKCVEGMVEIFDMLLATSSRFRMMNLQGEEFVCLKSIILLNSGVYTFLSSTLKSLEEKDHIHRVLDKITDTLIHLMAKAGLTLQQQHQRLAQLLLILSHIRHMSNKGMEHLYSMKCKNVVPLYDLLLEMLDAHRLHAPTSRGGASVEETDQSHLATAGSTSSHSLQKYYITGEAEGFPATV
Sequence of X-box-binding protein 1 (Homo sapiens) (P17861 whole entry, looked up): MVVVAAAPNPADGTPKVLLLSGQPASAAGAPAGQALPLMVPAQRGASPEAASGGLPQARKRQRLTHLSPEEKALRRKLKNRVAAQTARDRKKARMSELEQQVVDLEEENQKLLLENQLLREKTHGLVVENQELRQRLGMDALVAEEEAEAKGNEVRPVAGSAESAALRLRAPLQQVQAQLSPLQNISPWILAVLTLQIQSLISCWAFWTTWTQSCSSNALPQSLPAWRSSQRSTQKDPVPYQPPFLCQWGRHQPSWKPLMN
Sequence of Paired box protein Pax-6 (Homo sapiens) (P26367 whole entry, looked up): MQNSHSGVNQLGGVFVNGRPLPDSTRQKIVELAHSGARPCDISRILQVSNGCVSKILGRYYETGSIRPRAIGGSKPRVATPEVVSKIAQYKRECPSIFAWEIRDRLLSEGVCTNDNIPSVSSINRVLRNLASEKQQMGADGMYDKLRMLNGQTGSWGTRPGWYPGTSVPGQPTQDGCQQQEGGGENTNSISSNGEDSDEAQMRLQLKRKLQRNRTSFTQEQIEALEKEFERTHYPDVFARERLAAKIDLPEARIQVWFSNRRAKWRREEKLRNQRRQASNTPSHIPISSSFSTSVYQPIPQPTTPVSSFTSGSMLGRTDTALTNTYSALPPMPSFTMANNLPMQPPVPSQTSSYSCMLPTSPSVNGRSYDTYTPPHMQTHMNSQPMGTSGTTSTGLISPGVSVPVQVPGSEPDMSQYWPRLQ
Sequence of Signal transducer and activator of transcription 3 (Homo sapiens) (P40763 whole entry, looked up): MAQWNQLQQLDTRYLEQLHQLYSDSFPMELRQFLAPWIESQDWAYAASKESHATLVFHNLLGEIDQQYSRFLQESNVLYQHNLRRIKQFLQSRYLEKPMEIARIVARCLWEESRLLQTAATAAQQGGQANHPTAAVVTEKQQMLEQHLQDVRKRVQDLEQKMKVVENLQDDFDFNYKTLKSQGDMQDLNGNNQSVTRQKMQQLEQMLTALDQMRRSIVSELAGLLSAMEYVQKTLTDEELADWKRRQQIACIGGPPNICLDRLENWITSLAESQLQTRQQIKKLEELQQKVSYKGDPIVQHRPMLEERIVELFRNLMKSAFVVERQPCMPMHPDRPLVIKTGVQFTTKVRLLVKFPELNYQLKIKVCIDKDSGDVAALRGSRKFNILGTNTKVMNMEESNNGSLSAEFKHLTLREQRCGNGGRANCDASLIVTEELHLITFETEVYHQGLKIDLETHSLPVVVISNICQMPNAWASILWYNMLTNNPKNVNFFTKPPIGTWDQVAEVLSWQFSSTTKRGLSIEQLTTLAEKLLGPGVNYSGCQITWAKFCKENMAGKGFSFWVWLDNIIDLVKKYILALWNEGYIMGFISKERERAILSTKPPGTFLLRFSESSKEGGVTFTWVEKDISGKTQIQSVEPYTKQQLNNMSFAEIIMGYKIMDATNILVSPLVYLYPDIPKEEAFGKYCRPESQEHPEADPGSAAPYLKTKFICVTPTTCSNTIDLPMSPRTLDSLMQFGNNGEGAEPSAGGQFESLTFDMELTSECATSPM
Sequence of Steroid hormone receptor ERR1 (Homo sapiens) (P11474 whole entry, looked up, the tested form may be a part): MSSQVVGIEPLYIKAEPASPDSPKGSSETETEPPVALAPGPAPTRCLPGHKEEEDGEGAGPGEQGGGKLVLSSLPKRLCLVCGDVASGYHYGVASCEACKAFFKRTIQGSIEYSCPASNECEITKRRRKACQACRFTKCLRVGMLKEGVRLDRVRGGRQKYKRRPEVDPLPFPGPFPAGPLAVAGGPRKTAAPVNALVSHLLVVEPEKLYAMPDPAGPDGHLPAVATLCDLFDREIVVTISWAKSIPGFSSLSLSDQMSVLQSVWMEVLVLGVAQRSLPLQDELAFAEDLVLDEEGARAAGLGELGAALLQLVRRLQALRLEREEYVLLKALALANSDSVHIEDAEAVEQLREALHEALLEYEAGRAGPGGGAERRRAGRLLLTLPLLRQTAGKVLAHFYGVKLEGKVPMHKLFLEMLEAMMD
Sequence of Transcription factor Sp1 (Homo sapiens) (P08047 whole entry, looked up): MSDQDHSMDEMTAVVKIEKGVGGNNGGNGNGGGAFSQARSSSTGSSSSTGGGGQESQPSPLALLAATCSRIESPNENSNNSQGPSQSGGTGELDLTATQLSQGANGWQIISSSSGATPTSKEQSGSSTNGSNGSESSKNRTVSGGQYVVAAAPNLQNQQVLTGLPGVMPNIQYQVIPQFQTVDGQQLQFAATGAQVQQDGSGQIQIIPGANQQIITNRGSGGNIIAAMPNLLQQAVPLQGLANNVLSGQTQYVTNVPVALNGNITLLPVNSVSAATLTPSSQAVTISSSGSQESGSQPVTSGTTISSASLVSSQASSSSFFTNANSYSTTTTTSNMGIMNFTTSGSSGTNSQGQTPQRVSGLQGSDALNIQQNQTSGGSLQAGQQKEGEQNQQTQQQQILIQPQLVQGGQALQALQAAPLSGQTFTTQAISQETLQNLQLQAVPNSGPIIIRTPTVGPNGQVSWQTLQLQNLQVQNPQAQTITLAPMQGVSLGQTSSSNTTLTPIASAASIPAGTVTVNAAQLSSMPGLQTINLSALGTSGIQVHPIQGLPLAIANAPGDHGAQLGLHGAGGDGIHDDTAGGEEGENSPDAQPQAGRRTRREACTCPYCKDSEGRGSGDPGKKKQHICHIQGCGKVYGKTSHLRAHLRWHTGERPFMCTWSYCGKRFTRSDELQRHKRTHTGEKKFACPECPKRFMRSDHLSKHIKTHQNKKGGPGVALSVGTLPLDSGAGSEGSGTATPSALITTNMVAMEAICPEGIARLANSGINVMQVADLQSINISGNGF
Sequence of Nuclear receptor subfamily 1 group I member 3 (Homo sapiens) (Q14994 whole entry, looked up, the tested form may be a part): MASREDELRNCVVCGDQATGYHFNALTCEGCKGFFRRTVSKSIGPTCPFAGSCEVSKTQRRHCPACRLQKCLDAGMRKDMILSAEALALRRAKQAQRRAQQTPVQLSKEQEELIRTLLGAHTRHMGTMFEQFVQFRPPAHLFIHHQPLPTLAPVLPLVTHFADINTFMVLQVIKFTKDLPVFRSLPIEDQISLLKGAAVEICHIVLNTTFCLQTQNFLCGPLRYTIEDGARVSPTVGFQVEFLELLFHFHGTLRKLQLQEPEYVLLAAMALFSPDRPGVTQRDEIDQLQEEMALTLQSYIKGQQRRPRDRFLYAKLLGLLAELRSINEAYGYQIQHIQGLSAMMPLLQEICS

N#Cc1nc(Cl)c(Cl)c(Cl)c1Cl
inactive: [3] | [4] | [5] | [6] | [7] | [9] | [10] | [12]
active: [1] 5.32 µM | [2] 5.5 µM | [8] 3.82 µM | [11] 5.85 µM

CCN(CC)c1ccc2c(-c3ccccc3C(=O)O)c3ccc(=[N+](CC)CC)cc-3oc2c1
active: [1] 149 µM | [2] 0.882 µM | [13] 26.9 µM | [8] 30.8 µM | [14] 33.5 µM
inactive: [3] | [4] | [5] | [6] | [7] | [9] | [10] | [15] | [16]

O=C(O)CN(CCN(CC(=O)O)CC(=O)O)CCN(CC(=O)O)CC(=O)O
inactive: [1] | [2] | [3] | [4] | [13] | [6] | [7] | [8] | [9] | [10] | [14] | [17] | [11] | [15] | [16] | [12]

CNCCO
inactive: [1] | [2] | [3] | [4] | [18] | [13] | [6] | [8] | [9] | [10] | [11] | [15]

COc1ccc(Nc2ccccc2)c(C)c1
active: [2] 26.9 µM | [3] 67.2 µM | [4] 51.5 µM | [19] 7.87 µM
inactive: [1] | [18] | [13] | [6] | [7] | [8] | [9] | [10] | [17] | [12]

OCC(CO)(CO)COCC(CO)(CO)CO
inactive: [1] | [2] | [4] | [18] | [5] | [13] | [6] | [7] | [8] | [9] | [10] | [14] | [20] | [11] | [16]

CC1(C)[C@H]2CC[C@]1(C)[C@H](O)C2
inactive: [1] | [4] | [18] | [5] | [13] | [6] | [7] | [8] | [9] | [10] | [20] | [11] | [16]
active: [2] 68.7 µM

c1ccc(CCCc2ccccn2)cc1
active: [2] 100 µM | [10] 148 µM | [14] 42.9 µM
inactive: [1] | [4] | [18] | [5] | [13] | [6] | [7] | [8] | [9] | [19] | [17] | [11] | [12]

OC1OC[C@@H](O)[C@H](O)[C@H]1O (some centres undefined)
inactive: [1] | [2] | [4] | [18] | [5] | [13] | [6] | [7] | [8] | [9] | [11] | [15]

CC(=O)Nc1ccc(CC(=O)O)cc1
inactive: [1] | [2] | [4] | [18] | [5] | [13] | [6] | [7] | [8] | [9] | [10] | [19] | [15] | [16]
